Bioassay records from PubChem.
Pol kappa inh – inhibitors of human DNA polymerase kappa | purified Pol kappa, fluorescent DNA synthesis assay, 10 min | Potency, µM (doses to about 107 µM), for inactives: at the top dose activity, negative = inhibition, actives largely listed as inhibitors | Q9UBT6 | 400,000 tested, 0.53% active; also: % is scaled to controls: 0 for no effect and ±100 for the full control effect
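Readout: fluorescence, taken kinetically at 0 and 10 min. Conditions: 10 nM Pol kappa, 15 min RT compound preincubation, 50 nM substrate final. Controls: enzyme-free buffer wells.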
Pol eta inh – blocks human DNA polymerase eta activity; 390,000 tested, 1.2% active; Potency, µM (doses to about 114 µM), inactives show top-dose activity change, negative = inhibition, usual class: inhibitors; AID 588591; recombinant Pol eta, fluorescent DNA replication assay; also: % is scaled to controls: 0 for no effect and ±100 for the full control effect
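Fluorescent replication assay: 50 nM final substrate added after a 15 min room-temperature compound preincubation with 10 nM enzyme. Signal taken at 0 min and again at 10 min.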
Pol iota inh – DNA polymerase iota (human) inhibition; Potency, µM (titrated, usually from 115 µM), for inactives: at the top dose activity, negative = inhibition, actives largely listed as inhibitors; 390,000 tested, 1% active; Pol iota fluorescent replication assay, 10 min
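Fluorescent replication assay read twice, at 0 min and 10 min after adding 50 nM (final) substrate. Enzyme (10 nM) and compounds were first incubated 15 min at room temperature; enzyme-free buffer wells were negative controls.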
POLB inh – DNA polymerase beta (human) inhibition; P06746; Potency, µM (highest dose often 114 µM), for the others: at the highest dose activity change, negative = inhibition, usual class: inhibitors; Pol beta primer extension/strand displacement, fluorescence kinetic; 340,000 tested, 1.3% active; also: % is scaled to controls: 0 for no effect and ±100 for the full control effect
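Values derive from four-parameter Hill fits of normalized kinetic data: reads at 0 and 10 min following addition of 50 nM substrate to 10 nM Pol beta preincubated 15 min with compound.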
WRN helicase inh – WRN helicase (human) inhibition | Potency, µM (doses to about 114 µM), for the others: at the highest dose activity change, negative = inhibition, usual class: inhibitors | WRN helicase unwinding, fluorescent forked duplex, kinetic | AID 651768 | 360,000 tested, 0.46% active | Q14191; also: % is scaled to controls: 0 for no effect and ±100 for the full control effect; nearly all actives have a fitted effect of over 55% in size
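Kinetic fluorescence helicase assay: unwinding of a quenched forked DNA duplex (100 nM final) with 2 mM ATP final raises red fluorescence (525/598 nm). Compounds sat 15 min at room temperature with 20 nM WRN beforehand.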
FEN1 inh – blocks human flap endonuclease 1 | Potency, µM (highest dose often 114 µM), for inactives: top-dose activity change, negative = inhibition, hits mostly inhibitors | 390,000 tested, 0.35% active | P39748 | Recombinant FEN1 flap cleavage, fluorescence, 15 min | AID 588795; also: % is scaled to controls: 0 for no effect and ±100 for the full control effect; nearly all actives have a fitted effect of over 65% in size
Target sequence (P39748 whole entry, looked up): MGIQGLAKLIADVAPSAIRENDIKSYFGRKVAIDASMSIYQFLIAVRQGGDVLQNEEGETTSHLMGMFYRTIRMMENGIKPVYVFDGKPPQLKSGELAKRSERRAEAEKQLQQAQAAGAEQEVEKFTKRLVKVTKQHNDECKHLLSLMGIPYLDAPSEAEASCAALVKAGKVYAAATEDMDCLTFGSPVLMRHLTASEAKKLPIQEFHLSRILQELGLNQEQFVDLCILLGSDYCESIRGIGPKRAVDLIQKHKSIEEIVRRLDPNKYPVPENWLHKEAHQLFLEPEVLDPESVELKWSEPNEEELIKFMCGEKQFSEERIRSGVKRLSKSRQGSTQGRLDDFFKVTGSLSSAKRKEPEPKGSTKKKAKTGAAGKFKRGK
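Compounds are tested as a concentration series against 10 nM FEN1; after a 15 min room-temperature preincubation, 50 nM substrate starts cleavage, with plate reads at 0 and 15 min. Normalized responses are fitted by a Hill equation.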
* = called active by the depositor; [ ] = dose if it differs, or a comment. Compounds with a hit are over-represented: about 2.4% of the library has one in this group of screens. Calls follow the shape of the dose curve; as a rule, active = well fitted curve in the direction sought with a large enough effect; inconclusive = small, poorly fitted or top-dose-only effect, or another doubt; inactive = no such curve, though single readings can be large; an effect the other way counts as inactive or inconclusive. Potency is read from the fitted curve at half-maximal effect.

Results for Nc1nc(NCCO)nc(NCC2CCCO2)c1[N+](=O)[O-] (configuration not stated) ?
Pol kappa inh: -20.2%; Pol eta inh: -4.1%; Pol iota inh: 15.4%; POLB inh: 22.4µM*; WRN helicase inh: -30.4%[57.1 µM]; FEN1 inh: -3.3%

How did S=c1[nH]nc(-c2ccccc2)n1/N=C/C=C/c1ccco1 do in these assays?
Pol kappa inh: -17.3%; Pol eta inh: -18.9%; Pol iota inh: 52.0%; POLB inh: 44.7µM*; WRN helicase inh: -1.0%; FEN1 inh: 1.4%

Results for COC(=O)CCC(=O)OC1(C)C(=O)C=C2C=C(C3CC3)N(CCCCO)C=C2C1=O (configuration not stated) ?
Pol kappa inh: -29.8%; Pol eta inh: 7.4%; Pol iota inh: 25.1µM*; POLB inh: -1.6%; WRN helicase inh: 7.1%; FEN1 inh: -4.1%

Results for CC(=O)N(/N=C1\Sc2ccccc2C1=O)c1ccccc1C ?
Pol kappa inh: 0.9%; Pol eta inh: 20µM*; Pol iota inh: 7.2%; POLB inh: -0.5%; WRN helicase inh: -8.3%[57.1 µM]; FEN1 inh: 0.1%

What do the screens show for `O=C(N/N=C/c1ccccn1)c1cc(-c2ccc(Br)s2)[nH]n1`?
Pol kappa inh: -22.1%; Pol eta inh: -29.4%; Pol iota inh: -11.8%; POLB inh: 10µM*; WRN helicase inh: -12.3%; FEN1 inh: -8.4%

What do the screens show for `O=C1C(Cl)=C(Nc2ccc3cn[nH]c3c2)C(=O)c2ccccc21`?
Pol kappa inh: -24.7%; Pol eta inh: 50.1µM*; Pol iota inh: inconclusive; POLB inh: inconclusive; WRN helicase inh: -34.9%; FEN1 inh: inconclusive

Results for Oc1cc2c(c(Cl)c1O)CCNCC2c1ccccc1 (configuration not stated) ?
Pol kappa inh: 11.0%[60.1 µM]; Pol eta inh: inconclusive; Pol iota inh: 31.6µM*; POLB inh: inconclusive; WRN helicase inh: -6.6%[11.6 µM]; FEN1 inh: -8.7%

What do the screens show for `CN(C)C(=O)Nc1ccc(Oc2ccc(Cl)cc2)cc1`?
Pol kappa inh: 11.7%[60.1 µM]

How did COc1ncc2nc(-c3cc(F)cc(F)c3)c(=O)n(CCc3ccccc3)c2n1 do in these assays?
Pol kappa inh: -18.4%[60.1 µM]

Results for CN(Cc1ccccc1)C(=O)[C@H](Cc1ccc2ccccc2c1)NC(=O)[C@@H]1CCCN1C(=O)Nc1ccccc1[N+](=O)[O-] ?
Pol kappa inh: -5.6%[60.1 µM]

Results for O=C(CN1C(=O)c2ccccc2S1(=O)=O)Nc1ncccn1 ?
Pol kappa inh: -9.9%; Pol eta inh: -10.3%; Pol iota inh: 69.6%; WRN helicase inh: -7.8%; FEN1 inh: 12.6%

Results for Cc1sc2nc(CSc3nc4ccccc4s3)[nH]c(=O)c2c1C ?
POLB inh: 39.8µM*

Results for Nn1c(SCC(=O)Nc2cc(C(F)(F)F)ccc2Cl)nncc1=O ?
Pol kappa inh: inconclusive; Pol eta inh: inconclusive; Pol iota inh: 79.4µM*; POLB inh: 4.6%; WRN helicase inh: inconclusive; FEN1 inh: -3.9%

Results for CCc1ccc(-n2c(=O)c3sc4ccccc4c3n(CC(=O)N(CC)Cc3ccccc3)c2=O)cc1 ?
Pol kappa inh: 7.1%; Pol eta inh: -12.2%; Pol iota inh: 20.4%; POLB inh: 87.4%; FEN1 inh: 9.0%

How did CC(C)c1ccc2oc(-c3cccc(NC(=O)c4ccc5c(c4)OCCO5)c3)nc2c1 do in these assays?
Pol kappa inh: inconclusive; Pol eta inh: -17.4%; Pol iota inh: inconclusive; POLB inh: -1.7%; FEN1 inh: -1.8%

Results for COc1ccc(OC)c(NC(=O)c2cnn(-c3ccc(C)cc3)c2C2CCNCC2)c1 ?
Pol kappa inh: -22.3%; Pol eta inh: -11.8%; Pol iota inh: 51.6%; POLB inh: 2.9%; FEN1 inh: -5.4%

How did O=C(NC1CCCCC1)[C@@H]1CC=C[C@@H]2CCN(Cc3ccc(Cl)c(Cl)c3)C(=O)[C@@H]21 do in these assays?
Pol kappa inh: -8.7%; Pol iota inh: -7.5%; FEN1 inh: 15.1%

Results for O=C(CSc1ncnc2nc[nH]c12)Nc1nnc(SCc2ccc(Cl)c(Cl)c2)s1 ?
Pol kappa inh: -14.8%; Pol eta inh: inconclusive; Pol iota inh: inconclusive; POLB inh: 39.8µM*; WRN helicase inh: inconclusive; FEN1 inh: -7.3%

How did COc1ccc(Nc2nc3ccccc3c3nnc(C)n23)cc1Cl do in these assays?
Pol kappa inh: -5.9%; Pol eta inh: -15.3%; Pol iota inh: 7.0%; POLB inh: inconclusive; FEN1 inh: inconclusive

How did COc1cc(O)c2c(=O)c(O)c(-c3ccc(O)c(O)c3)oc2c1 do in these assays?
Pol kappa inh: 0.947µM*

How did O=C(Nc1nccs1)[C@@H]1CC=C[C@@H]2CCN(Cc3ccc(Cl)c(Cl)c3)C(=O)[C@@H]21 do in these assays?
Pol kappa inh: -9.2%; Pol iota inh: 9.1%; FEN1 inh: -26.4%

How did O=C(O)CN1C(=O)/C(=C\c2ccc(OC(=O)c3ccco3)cc2)SC1=S do in these assays?
Pol kappa inh: -3.7%; Pol eta inh: -17.0%; Pol iota inh: inconclusive; POLB inh: -16.5%; WRN helicase inh: -15.9%[57.1 µM]; FEN1 inh: -4.7%
